Reference: the supplement of paper PMC10849652
The full data set covers some 7,900 targets. This sample favours those with a hit. About 0.6% of all pairs of compound and target were hits.

Experiments:
Experiment in all cases: log2 fold change, soluble protein after heating vs DMSO (PISA); higher = thermal stabilisation; K562 cells, 10 uM, 30 min; active = over 0.2 and 3.5 SD of the protein, either way, in both replicates (recomputed)
saracatinib = compound: CN1CCN(CCOc2cc(OC3CCOCC3)c3c(Nc4c(Cl)ccc5c4OCO5)ncnc3c2)CC1 [saracatinib]
Outline: (§1)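 K562 cells at 2×10^6 cells/mL were treated for 30 min with 10 μM compound, and aliquots were heated for 3 min over 48°C-58°C before pooling. Extraction used PBS with 0.5% NP-40 at 4°C, and soluble protein was the supernatant after 21,000xg for 90 min, measured by TMTpro 16plex LC-MS/MS with channel sums equalised. Thermal stability values, relative to control samples and from duplicates, are log2 fold changes.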

sotrastaurin = compound: CN1CCN(c2nc(C3=C(c4c[nH]c5ccccc45)C(=O)NC3=O)c3ccccc3n2)CC1 [sotrastaurin]
Outline: as §1

alvocidib = compound: CN1CC[C@H](c2c(O)cc(O)c3c(=O)cc(-c4ccccc4Cl)oc23)[C@H](O)C1 [alvocidib]
Outline: as §1

Tubastatin A = compound: CN1CCc2c(c3ccccc3n2Cc2ccc(C(=O)NO)cc2)C1 [Tubastatin A]
Outline: as §1

[1] = compound: CNC(=O)C1=CC=CC=C1NC2=NC(=NC=C2Cl)NC3=C(C=C(C=C3)N4CCOCC4)OC
Outline: as §1

defactinib = compound: CNC(=O)c1ccc(Nc2ncc(C(F)(F)F)c(NCc3nccnc3N(C)S(C)(=O)=O)n2)cc1 [defactinib]
Outline: as §1

rucaparib = compound: CNCc1ccc(-c2[nH]c3cc(F)cc4c3c2CCNC4=O)cc1 [rucaparib]
Outline: as §1

[2] = compound: CNc1nc(-c2ccc3c(N)n[nH]c3c2)cc(N2C[C@@H](C(=O)NC3CCCCC3)CC[C@H]2C)n1
Outline: as §1

encorafenib = compound: COC(=O)N[C@@H](C)CNc1nccc(-c2cn(C(C)C)nc2-c2cc(Cl)cc(NS(C)(=O)=O)c2F)n1 [encorafenib]
Outline: as §1

[3] = compound: COC(=O)[C@H](CCSC)NC(=O)C1=C(C=C(C=C1)NC[C@H](CS)N)C2=CC=CC=C2
Outline: as §1

[4] = compound: COC1=CC=C(C=C1)CN2C=CC3=C2C=C(C=C3)C(=O)NO
Outline: as §1

filanesib = compound: CON(C)C(=O)N1N=C(c2cc(F)ccc2F)S[C@@]1(CCCN)c1ccccc1 [filanesib]
Outline: as §1

zotarolimus = compound: CO[C@H]1C[C@@H]2CC[C@@H](C)[C@@](O)(O2)C(=O)C(=O)N2CCCC[C@H]2C(=O)O[C@H]([C@H](C)C[C@@H]2CC[C@H](n3cnnn3)[C@H](OC)C2)CC(=O)[C@H](C)/C=C(\C)[C@@H](O)[C@@H](OC)C(=O)[C@H](C)C[C@H](C)/C=C/C=C/C=C/1C [zotarolimus]
Outline: as §1

idasanutlin = compound: COc1cc(C(=O)O)ccc1NC(=O)[C@@H]1N[C@@H](CC(C)(C)C)[C@](C#N)(c2ccc(Cl)cc2F)[C@H]1c1cccc(Cl)c1F [idasanutlin]
Outline: as §1

alisertib = compound: COc1cc(Nc2ncc3c(n2)-c2ccc(Cl)cc2C(c2c(F)cccc2OC)=NC3)ccc1C(=O)O [alisertib]
Outline: as §1

[5] = compound: COc1cc2nc(-c3cc(F)ccc3O)nc(N[C@@H]3CNC[C@H]3C(C)(C)O)c2cc1OC
Outline: as §1

gefitinib = compound: COc1cc2ncnc(Nc3ccc(F)c(Cl)c3)c2cc1OCCCN1CCOCC1 [gefitinib]
Outline: as §1

[6] = compound: COc1cccc2cc(-c3nc([C@H]4CC[C@H](C(=O)O)CC4)n4ncnc(N)c34)[nH]c12
Outline: as §1

lapatinib = compound: CS(=O)(=O)CCNCc1ccc(-c2ccc3ncnc(Nc4ccc(OCc5cccc(F)c5)c(Cl)c4)c3c2)o1 [lapatinib]
Outline: as §1

pictilisib = compound: CS(=O)(=O)N1CCN(Cc2cc3nc(-c4cccc5[nH]ncc45)nc(N4CCOCC4)c3s2)CC1 [pictilisib]
Outline: as §1

Measured: log2 fold change

BOP1 (UniProt Q14137)
inactive: saracatinib 0.011 | sotrastaurin -0.043 | alvocidib -0.082 | Tubastatin A -0.013 | [1] 0.015 | defactinib -0.157 | rucaparib 0.066 | [2] -0.016 | encorafenib 0.155 | [3] 0.046 | [4] -0.059 | filanesib 0.161 | zotarolimus 0.054 | idasanutlin 0.077 | alisertib -0.131 | [5] -0.085 | gefitinib 0.017 | [6] -0.012 | lapatinib -0.034 | pictilisib 0

AARSD1 isoform 3 (UniProt Q9BTE6)
Sequence of UniProt Q9BTE6 (Q9BTE6 whole entry, looked up): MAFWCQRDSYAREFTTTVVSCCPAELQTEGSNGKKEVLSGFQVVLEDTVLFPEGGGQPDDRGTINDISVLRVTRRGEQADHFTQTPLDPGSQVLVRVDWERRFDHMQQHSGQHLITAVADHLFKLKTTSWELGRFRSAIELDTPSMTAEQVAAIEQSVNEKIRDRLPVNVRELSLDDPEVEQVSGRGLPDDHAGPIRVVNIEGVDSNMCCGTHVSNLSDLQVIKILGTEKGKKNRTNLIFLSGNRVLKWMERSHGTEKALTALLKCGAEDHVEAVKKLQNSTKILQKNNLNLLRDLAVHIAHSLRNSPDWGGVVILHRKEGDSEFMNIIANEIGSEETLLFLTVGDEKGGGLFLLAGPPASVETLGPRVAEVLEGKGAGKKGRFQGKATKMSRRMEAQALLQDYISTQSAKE
active: Tubastatin A -0.336 | [4] -0.47
inactive: saracatinib -0.009 | sotrastaurin -0.113 | alvocidib -0.016 | [1] 0.081 | defactinib -0.071 | rucaparib -0.077 | [2] -0.037 | encorafenib 0.08 | [3] 0.004 | filanesib -0.013 | zotarolimus 0.012 | idasanutlin 0.076 | alisertib -0.067 | [5] -0.012 | gefitinib 0.083 | [6] -0.081 | lapatinib 0.045 | pictilisib 0.029

AHSA1 (UniProt O95433)
inactive: saracatinib 0.022 | sotrastaurin 0.014 | alvocidib -0.039 | Tubastatin A -0.003 | [1] 0 | defactinib -0.061 | rucaparib -0.084 | [2] 0.011 | encorafenib 0.02 | [3] -0.008 | [4] -0.029 | filanesib -0.061 | zotarolimus 0.003 | idasanutlin -0.064 | alisertib -0.037 | [5] 0.109 | gefitinib 0.022 | [6] 0.031 | lapatinib -0.02 | pictilisib -0.023

AGO1 (UniProt Q9UL18)
inactive: saracatinib -0.066 | sotrastaurin -0.307 | alvocidib 0.141 | Tubastatin A -0.164 | [1] -0.039 | defactinib -0.03 | rucaparib 0.16 | [2] -0.085 | encorafenib 0.086 | [3] -0.036 | [4] -0.107 | filanesib -0.015 | zotarolimus -0.069 | idasanutlin 0.009 | alisertib 0.05 | [5] -0.031 | gefitinib -0.119 | [6] -0.029 | lapatinib 0.061 | pictilisib -0.002

ADPRHL2 (UniProt Q9NX46)
Sequence of UniProt Q9NX46 (Q9NX46 whole entry, looked up): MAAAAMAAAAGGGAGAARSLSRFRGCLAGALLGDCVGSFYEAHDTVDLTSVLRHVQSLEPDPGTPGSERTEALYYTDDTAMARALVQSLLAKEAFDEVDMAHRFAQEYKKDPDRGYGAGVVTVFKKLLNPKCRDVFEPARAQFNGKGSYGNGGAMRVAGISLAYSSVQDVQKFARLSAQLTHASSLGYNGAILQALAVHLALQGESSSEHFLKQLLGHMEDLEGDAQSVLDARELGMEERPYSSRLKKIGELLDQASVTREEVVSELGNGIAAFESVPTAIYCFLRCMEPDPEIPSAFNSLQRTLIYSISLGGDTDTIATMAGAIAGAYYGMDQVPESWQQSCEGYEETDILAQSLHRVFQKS
active: [5] 0.245
inactive: saracatinib 0.039 | sotrastaurin -0.001 | alvocidib -0.003 | Tubastatin A 0.031 | [1] 0.049 | defactinib 0.015 | rucaparib -0.085 | [2] -0.026 | encorafenib -0.009 | [3] -0.116 | [4] 0.111 | filanesib -0.08 | zotarolimus 0.022 | idasanutlin -0.06 | alisertib 0.009 | gefitinib -0.028 | [6] 0.012 | lapatinib 0.03 | pictilisib 0.078

ACTR1B (UniProt P42025)
inactive: saracatinib 0.012 | sotrastaurin -0.025 | alvocidib -0.058 | Tubastatin A -0.004 | [1] 0 | defactinib -0.005 | rucaparib -0.037 | [2] -0.012 | encorafenib -0.048 | [3] -0.075 | [4] 0.084 | filanesib 0.044 | zotarolimus -0.026 | idasanutlin -0.136 | alisertib -0.163 | [5] 0.008 | gefitinib 0.04 | [6] 0.073 | lapatinib -0.104 | pictilisib 0.127

AKAP8 (UniProt O43823)
inactive: saracatinib 0.012 | sotrastaurin -0.021 | alvocidib 0.112 | Tubastatin A 0.002 | [1] -0.073 | defactinib 0.01 | rucaparib 0.017 | [2] -0.126 | encorafenib 0.037 | [3] 0.008 | [4] 0.026 | filanesib 0.035 | zotarolimus -0.105 | idasanutlin 0.052 | alisertib -0.046 | [5] -0.002 | gefitinib -0.049 | [6] 0.067 | lapatinib 0.014 | pictilisib 0.101

ALDH18A1 (UniProt P54886)
active: lapatinib -0.652
inactive: saracatinib -0.038 | sotrastaurin -0.178 | alvocidib 0.063 | Tubastatin A -0.027 | [1] -0.065 | defactinib -0.122 | rucaparib 0.001 | [2] -0.281 | encorafenib 0.098 | [3] -0.047 | [4] -0.024 | filanesib -0.01 | zotarolimus 0.045 | idasanutlin -0.233 | alisertib -0.09 | [5] 0.215 | gefitinib -0.18 | [6] 0.067 | pictilisib -0.101

AFDN isoform 5 (UniProt P55196)
Sequence of UniProt P55196 (P55196 whole entry, looked up): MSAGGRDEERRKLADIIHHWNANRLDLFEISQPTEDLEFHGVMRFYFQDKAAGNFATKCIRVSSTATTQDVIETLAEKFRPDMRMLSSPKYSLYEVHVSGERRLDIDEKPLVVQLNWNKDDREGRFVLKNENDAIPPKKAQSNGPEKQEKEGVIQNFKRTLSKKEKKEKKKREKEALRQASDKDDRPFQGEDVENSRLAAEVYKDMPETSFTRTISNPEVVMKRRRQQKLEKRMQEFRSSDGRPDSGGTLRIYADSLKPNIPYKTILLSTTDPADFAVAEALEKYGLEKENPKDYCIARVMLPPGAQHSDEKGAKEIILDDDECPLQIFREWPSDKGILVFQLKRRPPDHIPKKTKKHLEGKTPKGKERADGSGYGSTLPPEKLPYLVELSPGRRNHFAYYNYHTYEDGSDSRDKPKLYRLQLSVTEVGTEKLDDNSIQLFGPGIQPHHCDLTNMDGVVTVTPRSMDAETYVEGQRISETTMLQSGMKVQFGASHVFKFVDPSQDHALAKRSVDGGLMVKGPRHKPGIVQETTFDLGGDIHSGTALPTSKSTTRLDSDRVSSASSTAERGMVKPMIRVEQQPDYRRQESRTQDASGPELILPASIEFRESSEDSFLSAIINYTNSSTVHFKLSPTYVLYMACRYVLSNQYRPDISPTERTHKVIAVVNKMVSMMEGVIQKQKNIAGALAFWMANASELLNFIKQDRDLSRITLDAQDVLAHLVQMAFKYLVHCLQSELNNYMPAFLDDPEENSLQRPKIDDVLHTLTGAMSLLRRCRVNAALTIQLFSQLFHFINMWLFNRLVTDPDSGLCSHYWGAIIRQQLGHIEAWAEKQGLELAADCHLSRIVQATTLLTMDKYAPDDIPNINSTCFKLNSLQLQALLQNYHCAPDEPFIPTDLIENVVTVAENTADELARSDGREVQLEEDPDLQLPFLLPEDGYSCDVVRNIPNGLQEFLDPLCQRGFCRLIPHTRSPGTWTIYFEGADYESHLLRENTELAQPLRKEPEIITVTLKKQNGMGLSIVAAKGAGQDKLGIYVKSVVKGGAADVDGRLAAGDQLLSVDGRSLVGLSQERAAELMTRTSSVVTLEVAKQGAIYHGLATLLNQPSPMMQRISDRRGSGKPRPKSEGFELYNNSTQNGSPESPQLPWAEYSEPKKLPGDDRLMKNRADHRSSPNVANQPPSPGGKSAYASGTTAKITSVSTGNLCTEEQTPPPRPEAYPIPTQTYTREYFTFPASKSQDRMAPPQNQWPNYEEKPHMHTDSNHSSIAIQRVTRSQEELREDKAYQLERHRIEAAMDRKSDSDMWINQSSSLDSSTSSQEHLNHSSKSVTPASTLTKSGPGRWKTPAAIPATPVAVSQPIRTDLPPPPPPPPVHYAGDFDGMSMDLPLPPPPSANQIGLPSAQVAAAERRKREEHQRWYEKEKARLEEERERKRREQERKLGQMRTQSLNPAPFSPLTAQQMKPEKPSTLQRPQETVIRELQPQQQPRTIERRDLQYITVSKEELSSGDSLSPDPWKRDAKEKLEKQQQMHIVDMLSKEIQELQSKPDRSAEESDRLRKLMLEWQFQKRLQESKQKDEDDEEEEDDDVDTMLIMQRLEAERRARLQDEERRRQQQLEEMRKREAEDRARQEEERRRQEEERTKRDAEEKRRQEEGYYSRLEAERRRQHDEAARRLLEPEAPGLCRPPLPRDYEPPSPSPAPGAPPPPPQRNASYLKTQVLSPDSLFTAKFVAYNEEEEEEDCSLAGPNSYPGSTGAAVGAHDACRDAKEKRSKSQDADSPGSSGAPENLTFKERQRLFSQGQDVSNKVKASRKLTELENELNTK
inactive: saracatinib -0.034 | sotrastaurin -0.032 | alvocidib -0.095 | Tubastatin A 0.025 | [1] -0.043 | defactinib -0.115 | rucaparib 0.023 | [2] 0.035 | encorafenib 0.077 | [3] -0.033 | [4] 0.131 | filanesib 0.014 | zotarolimus 0.013 | idasanutlin -0.06 | alisertib 0 | [5] 0.034 | gefitinib -0.017 | [6] -0.009 | lapatinib -0.026 | pictilisib -0.009

APOH (UniProt P02749)
Sequence of UniProt P02749 (P02749 whole entry, looked up): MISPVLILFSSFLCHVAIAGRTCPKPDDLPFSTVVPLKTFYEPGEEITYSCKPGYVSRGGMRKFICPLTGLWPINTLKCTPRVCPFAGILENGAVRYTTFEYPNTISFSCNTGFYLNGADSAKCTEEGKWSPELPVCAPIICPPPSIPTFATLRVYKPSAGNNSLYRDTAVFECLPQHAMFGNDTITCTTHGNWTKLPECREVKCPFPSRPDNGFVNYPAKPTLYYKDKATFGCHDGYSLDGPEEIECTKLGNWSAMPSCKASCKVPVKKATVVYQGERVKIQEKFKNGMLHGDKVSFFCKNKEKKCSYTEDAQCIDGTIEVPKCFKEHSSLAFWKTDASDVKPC
active: idasanutlin 1.05
inactive: saracatinib 0.097 | sotrastaurin 0.317 | alvocidib 0.371 | Tubastatin A -0.128 | [1] -0.032 | defactinib -0.042 | rucaparib -0.13 | [2] -0.391 | encorafenib 0.041 | [3] -0.021 | [4] 0.03 | filanesib -0.156 | zotarolimus -0.696 | alisertib 0.151 | [5] -0.059 | gefitinib -0.307 | [6] 0.529 | lapatinib -0.197 | pictilisib -0.537

B4GALNT1 (UniProt Q00973)
inactive: saracatinib -0.143 | sotrastaurin -0.07 | alvocidib 0.177 | Tubastatin A -0.057 | [1] -0.021 | defactinib -0.182 | rucaparib 0.017 | [2] 0.025 | encorafenib 0.144 | [3] -0.425 | [4] 0.023 | filanesib 0.092 | zotarolimus 0.081 | idasanutlin 0.093 | alisertib -0.063 | [5] -0.045 | gefitinib 0.119 | [6] 0.112 | lapatinib 0.097 | pictilisib -0.045

ANAPC2 (UniProt Q9UJX6)
Sequence of UniProt Q9UJX6 (Q9UJX6 whole entry, looked up): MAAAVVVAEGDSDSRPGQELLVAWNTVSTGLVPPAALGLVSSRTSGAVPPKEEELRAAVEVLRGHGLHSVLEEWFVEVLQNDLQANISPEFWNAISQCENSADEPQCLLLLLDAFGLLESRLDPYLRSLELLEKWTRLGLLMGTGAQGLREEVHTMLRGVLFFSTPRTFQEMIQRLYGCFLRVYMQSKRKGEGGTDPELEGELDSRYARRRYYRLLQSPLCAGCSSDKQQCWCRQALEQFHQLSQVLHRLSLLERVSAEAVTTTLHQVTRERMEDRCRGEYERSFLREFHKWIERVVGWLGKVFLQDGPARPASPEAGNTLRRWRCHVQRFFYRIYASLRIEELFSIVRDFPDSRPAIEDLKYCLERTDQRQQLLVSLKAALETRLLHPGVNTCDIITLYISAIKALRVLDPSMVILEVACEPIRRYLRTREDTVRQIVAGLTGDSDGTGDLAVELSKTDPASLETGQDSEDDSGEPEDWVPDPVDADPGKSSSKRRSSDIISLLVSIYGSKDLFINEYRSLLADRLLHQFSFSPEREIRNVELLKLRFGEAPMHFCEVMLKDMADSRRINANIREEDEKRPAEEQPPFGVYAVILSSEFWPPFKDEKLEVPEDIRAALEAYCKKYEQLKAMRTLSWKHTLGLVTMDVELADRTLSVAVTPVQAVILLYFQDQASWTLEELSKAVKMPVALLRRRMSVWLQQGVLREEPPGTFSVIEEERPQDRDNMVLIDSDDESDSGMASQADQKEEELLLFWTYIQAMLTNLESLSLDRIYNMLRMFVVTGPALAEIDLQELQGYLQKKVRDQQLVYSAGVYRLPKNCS
inactive: saracatinib -0.003 | sotrastaurin -0.084 | alvocidib -0.02 | Tubastatin A 0.009 | [1] -0.011 | defactinib -0.049 | rucaparib 0.027 | [2] -0.063 | encorafenib 0.124 | [3] 0.006 | [4] 0.026 | filanesib -0.042 | zotarolimus 0.012 | idasanutlin -0.047 | alisertib -0.074 | [5] -0.038 | gefitinib -0.034 | [6] -0.004 | lapatinib 0.059 | pictilisib 0.015

ATAD3A isoform 2 (UniProt Q9NVI7)
Sequence of UniProt Q9NVI7 (Q9NVI7 whole entry, looked up): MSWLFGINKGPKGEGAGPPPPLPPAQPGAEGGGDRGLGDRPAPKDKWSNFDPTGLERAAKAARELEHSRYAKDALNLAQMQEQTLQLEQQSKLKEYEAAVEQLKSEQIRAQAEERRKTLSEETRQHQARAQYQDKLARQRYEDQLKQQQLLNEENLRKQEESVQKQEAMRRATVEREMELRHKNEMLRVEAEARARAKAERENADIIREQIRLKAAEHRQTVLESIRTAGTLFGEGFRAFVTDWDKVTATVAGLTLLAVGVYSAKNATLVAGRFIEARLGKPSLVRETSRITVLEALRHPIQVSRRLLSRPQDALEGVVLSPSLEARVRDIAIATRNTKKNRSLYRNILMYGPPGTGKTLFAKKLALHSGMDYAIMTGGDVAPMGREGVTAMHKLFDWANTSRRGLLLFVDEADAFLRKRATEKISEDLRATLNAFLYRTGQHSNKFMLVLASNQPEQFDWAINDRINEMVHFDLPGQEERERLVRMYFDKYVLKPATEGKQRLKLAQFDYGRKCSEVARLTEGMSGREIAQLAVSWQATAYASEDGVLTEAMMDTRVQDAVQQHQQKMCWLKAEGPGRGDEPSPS
inactive: saracatinib 0.001 | sotrastaurin -0.053 | alvocidib 0.102 | Tubastatin A 0.04 | [1] -0.139 | defactinib 0.05 | rucaparib 0.252 | [2] -0.017 | encorafenib 0.154 | [3] -0.046 | [4] -0.029 | filanesib -0.005 | zotarolimus -0.053 | idasanutlin 0.073 | alisertib -0.006 | [5] -0.116 | gefitinib -0.199 | [6] 0.001 | lapatinib -0.029 | pictilisib -0.185

AP2B1 isoform 2 (UniProt P63010)
inactive: saracatinib 0.057 | sotrastaurin -0.003 | alvocidib 0.017 | Tubastatin A 0.001 | [1] 0.022 | defactinib 0.005 | rucaparib 0.043 | [2] -0.011 | encorafenib 0.027 | [3] 0.005 | [4] 0.08 | filanesib 0.022 | zotarolimus 0.036 | idasanutlin -0.019 | alisertib -0.062 | [5] 0.012 | gefitinib 0.01 | [6] 0.01 | lapatinib 0.049 | pictilisib 0.015

ACSL4 (UniProt O60488)
Sequence of UniProt O60488 (O60488 whole entry, looked up): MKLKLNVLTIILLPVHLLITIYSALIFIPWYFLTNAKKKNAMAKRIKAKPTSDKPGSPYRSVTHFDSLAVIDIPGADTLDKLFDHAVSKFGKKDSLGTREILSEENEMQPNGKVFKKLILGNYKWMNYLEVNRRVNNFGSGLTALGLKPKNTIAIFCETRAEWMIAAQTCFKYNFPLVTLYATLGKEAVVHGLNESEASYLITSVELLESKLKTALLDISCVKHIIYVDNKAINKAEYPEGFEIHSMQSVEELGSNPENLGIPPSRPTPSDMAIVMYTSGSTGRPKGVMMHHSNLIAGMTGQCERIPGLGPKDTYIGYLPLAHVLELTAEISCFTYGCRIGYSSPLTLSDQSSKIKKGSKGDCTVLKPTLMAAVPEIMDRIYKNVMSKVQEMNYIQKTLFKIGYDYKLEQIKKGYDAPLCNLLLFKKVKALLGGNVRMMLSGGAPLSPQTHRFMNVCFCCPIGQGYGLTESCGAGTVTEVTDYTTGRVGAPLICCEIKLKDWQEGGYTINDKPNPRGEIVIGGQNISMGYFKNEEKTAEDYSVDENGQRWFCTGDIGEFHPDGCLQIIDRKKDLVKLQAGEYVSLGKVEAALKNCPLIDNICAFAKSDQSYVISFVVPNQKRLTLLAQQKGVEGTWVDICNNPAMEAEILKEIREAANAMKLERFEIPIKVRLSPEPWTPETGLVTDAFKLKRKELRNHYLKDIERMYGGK
inactive: saracatinib -0.128 | sotrastaurin -0.086 | alvocidib 0.033 | Tubastatin A 0.071 | [1] 0.05 | defactinib -0.041 | rucaparib 0.069 | [2] 0.043 | encorafenib 0.094 | [3] -0.024 | [4] 0.09 | filanesib -0.071 | zotarolimus -0.058 | idasanutlin -0.113 | alisertib -0.006 | [5] -0.105 | gefitinib 0.075 | [6] -0.053 | lapatinib 0.052 | pictilisib 0.052

ATP12A isoform 2 (UniProt P54707)
inactive: saracatinib 0.011 | sotrastaurin 0.031 | alvocidib -0.026 | Tubastatin A -0.019 | [1] 0.002 | defactinib -0.072 | rucaparib -0.027 | [2] 0.023 | encorafenib -0.015 | [3] -0.005 | [4] -0.034 | filanesib -0.015 | zotarolimus -0.015 | idasanutlin 0.016 | alisertib -0.008 | [5] 0.071 | gefitinib 0.032 | [6] 0.043 | lapatinib -0.074 | pictilisib 0.1
